Measured values from PubChem BioAssay (NCATS).
Inconclusive results are not listed. Activity calls are given as the source filed them. The call rests on the fitted dose curve; in most records, active means well fitted curve in the direction sought with a large enough effect; inconclusive means small, poorly fitted or top-dose-only effect, or another doubt; inactive means no such curve, though single readings can be large; an effect the other way counts as inactive or inconclusive.

Columns and labels:
CRL-7250 = normal cell line; experiment: Cytotoxic Profiling of Annotated Libraries Using Quantitative High-Throughput Screening (AID 1296008); conditions: Five cell lines viability, CellTiter-Glo ATP luminescence, 48-72 h; max response: active compounds read low; further: nearly all actives have a fitted effect of over 60% in size; on max response: on the % scale 0 is the no-effect control and ±100 the full control effect
Method in brief: (§1)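 Compounds were pin-transferred onto cells and incubated 48 or 72 hr at 37 degree Celsius, 95% humidity. CellTiter-Glo was added, plates sat 10 min at room temperature, then ATP-coupled luminescence was imaged as the viability read-out.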

HEK293 = experiment: as above; conditions: Five cell lines viability, CellTiter-Glo ATP luminescence, 48-72 h; max response: active compounds read low
Method in brief: as §1

HaCat = experiment: as above; conditions: Five cell lines viability, CellTiter-Glo ATP luminescence, 48-72 h; max response: active compounds read low
Method in brief: as §1

KB-3-1 = experiment: as above; conditions: Five cell lines viability, CellTiter-Glo ATP luminescence, 48-72 h; max response: active compounds read low
Method in brief: as §1

NIH3T3 = experiment: as above; conditions: Five cell lines viability, CellTiter-Glo ATP luminescence, 48-72 h; max response: active compounds read low
Method in brief: as §1

HEK293T = experiment: qHTS assay to identify novel small-molecules to repurpose for Merkel cell carcinoma treatment (AID 1296009); conditions: MCC and control cell lines, CellTiter-Glo viability, 72 h; series mostly up to 44.8 µM; further: nearly all actives have a fitted effect of over 60% in size
Method in brief: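 Viability readout: ATP luminescence (CellTiter-Glo) after 72 hr drug exposure at 37 degree celsius. Dose-response format was 8 points for NPC and 11 points for MIPE; data normalized to in-plate controls.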

C33A = experiment: Primary qHTS to identify gynecologic anti-cancer compounds using libraries of approved drugs and bioactive compounds (AID 1345084); conditions: Gynecologic cancer cell panel viability, ATPlite luminescence, 48 h; series mostly up to 57.5 µM; further: on the % scale 0 is the no-effect control and ±100 the full control effect; nearly all actives have a fitted effect of over 55% in size
Method in brief: (§2)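 ATP-based viability (ATPlite), 1,000 cells/well, 16 h pre-incubation, 48 h compound at 37 C, 5% CO2, 15 min RT before read.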

CAOV3 = experiment: as above; conditions: Gynecologic cancer cell panel viability, ATPlite luminescence, 48 h; series mostly up to 57.5 µM
Method in brief: as §2

CASKI = experiment: as above; conditions: Gynecologic cancer cell panel viability, ATPlite luminescence, 48 h; series mostly up to 57.5 µM
Method in brief: as §2

Es-2 = experiment: as above; conditions: Gynecologic cancer cell panel viability, ATPlite luminescence, 48 h; series mostly up to 57.5 µM
Method in brief: as §2

HeLa = experiment: as above; conditions: Gynecologic cancer cell panel viability, ATPlite luminescence, 48 h; series mostly up to 57.5 µM
Method in brief: as §2

CC1(CO)CC[C@]2(C(=O)O[C@@H]3O[C@H](CO)[C@@H](O)[C@H](O)[C@H]3O)CC[C@]3(C)C(=CCC4[C@@]5(C)C[C@H](O)[C@H](O[C@@H]6OC[C@@H](O)[C@H](O)[C@H]6O)[C@@](C)(CO)C5CC[C@]43C)C2C1 (some centres not stated)
inactive: outcome (CRL-7250) | outcome (HEK293) | max response (HaCat) -24.8% | outcome (KB-3-1) | max response (NIH3T3) 2.22% | outcome (HEK293T) inactive [at 9.27 µM] | activity change, negative = cytotoxicity (C33A) 5.37% [at 11.6 µM] | activity change, negative = cytotoxicity (CAOV3) -5.98% [at 11.6 µM] | activity change, negative = cytotoxicity (CASKI) 3.16% [at 11.6 µM] | activity change, negative = cytotoxicity (Es-2) -0.538% [at 11.6 µM] | activity change, negative = cytotoxicity (HeLa) 1.08% [at 11.6 µM]

COc1c(OC2OC(CO)C(O)C(O)C2O)ccc(O)c1C(=O)OCc1ccccc1O[C@@H]1O[C@H](CO)[C@@H](O)[C@H](O)[C@H]1O (some centres not stated)
inactive: outcome (CRL-7250) | outcome (HEK293) | max response (HaCat) 3.76% | outcome (KB-3-1) | max response (NIH3T3) -1.73% | Potency (HEK293T) | Potency (C33A) | Potency (CAOV3) | Potency (CASKI) | Potency (Es-2) | Potency (HeLa)

CC(C)CC(=O)OC[C@H]1O[C@@](COC(=O)CC(C)C)(O[C@H]2O[C@H](CO)[C@@H](O)[C@H](O)[C@H]2OC(=O)CC(C)C)[C@@H](OC(=O)CC(C)C)[C@@H]1O
inactive: outcome (CRL-7250) | outcome (HEK293) | max response (HaCat) -5.25% | max response (KB-3-1) 6.03% | max response (NIH3T3) 0.671% | Potency (HEK293T) | Potency (C33A) | Potency (CAOV3) | Potency (CASKI) | Potency (Es-2) | Potency (HeLa)

COc1cccc2c1CCC[C@H]2CN(C)CCc1ccc2ccoc2c1
inactive: outcome (CRL-7250) | outcome (HEK293) | max response (HaCat) 3.47% | max response (KB-3-1) 4.61% | max response (NIH3T3) -8.39% | Potency (HEK293T) | Potency (C33A) | Potency (CAOV3) | Potency (CASKI) | Potency (Es-2) | Potency (HeLa)

C=C1CC[C@H]2[C@@](C)(CCC[C@@]2(C)C(=O)O)[C@@H]1CCC(C)CCO (some centres not stated)
inactive: max response (CRL-7250) -8.65% | outcome (HEK293) | max response (HaCat) 1.39% | max response (KB-3-1) 2.57% | max response (NIH3T3) 3.89% | Potency (HEK293T) | Potency (C33A) | Potency (CAOV3) | Potency (CASKI) | Potency (Es-2) | Potency (HeLa)

CC1(C)CC2C(C1)C1(C)CCC13OC3(CO)C2O (configuration not stated)
inactive: max response (CRL-7250) -2.76% | outcome (HEK293) | max response (HaCat) -6.47% | outcome (KB-3-1) | max response (NIH3T3) 5% | Potency (HEK293T) | Potency (C33A) | Potency (CAOV3) | Potency (CASKI) | Potency (Es-2) | Potency (HeLa)

CC1(C)CCCC2(C)C1C(O)C=C(CO)C2(O)C(=O)O (configuration not stated)
inactive: max response (CRL-7250) 3.48% | outcome (HEK293) | max response (HaCat) -13.1% | max response (KB-3-1) 3.33% | max response (NIH3T3) 3.08% | Potency (HEK293T) | Potency (C33A) | Potency (CAOV3) | Potency (CASKI) | Potency (Es-2) | Potency (HeLa)

Cc1c(CN(C)C(=O)/C=C/c2cnc3c(c2)CCC(=O)N3)oc2ccccc12
inactive: outcome (CRL-7250) | outcome (HEK293) | max response (HaCat) 1.29% | max response (KB-3-1) 9.61% | max response (NIH3T3) -2.06% | Potency (HEK293T) | Potency (C33A) | Potency (CAOV3) | Potency (CASKI) | Potency (Es-2) | Potency (HeLa)

COC(=O)[C@]12C(=O)C(C)=C(O)[C@@]1(C)C(C)=CC1[C@@]34CC[C@@H](OC(C)=O)C(C)(C)C3[C@H](C[C@]12C)OC4=O (some centres not stated)
inactive: max response (CRL-7250) 4.87% | outcome (HEK293) | max response (HaCat) -9.29% | max response (KB-3-1) 1.77% | max response (NIH3T3) 4.25% | Potency (HEK293T) | Potency (C33A) | Potency (CAOV3) | Potency (CASKI) | Potency (Es-2) | Potency (HeLa)

COC1CC(=O)CCC(C)OC(=O)CC1O (configuration not stated)
inactive: max response (CRL-7250) -4.48% | outcome (HEK293) | max response (HaCat) 1.84% | outcome (KB-3-1) | max response (NIH3T3) 4.21% | Potency (HEK293T) | Potency (C33A) | Potency (CAOV3) | Potency (CASKI) | Potency (Es-2) | Potency (HeLa)

COc1c(C)c(OCC=C(C)C)cc2c1C(=O)NC2=O
inactive: max response (CRL-7250) -3.35% | outcome (HEK293) | max response (HaCat) -14.7% | outcome (KB-3-1) | max response (NIH3T3) -1.16% | Potency (HEK293T) | Potency (C33A) | Potency (CAOV3) | Potency (CASKI) | Potency (Es-2) | Potency (HeLa)

COc1ccc2c(c1)O[C@H](O[C@@H]1O[C@H](CO)[C@@H](O)[C@H](O)[C@H]1O)C(=O)N2
inactive: outcome (CRL-7250) | outcome (HEK293) | max response (HaCat) -4.71% | outcome (KB-3-1) | outcome (NIH3T3) | Potency (HEK293T) | Potency (C33A) | Potency (CAOV3) | Potency (CASKI) | Potency (Es-2) | Potency (HeLa)
